PubChem BioAssay (NCATS)
Values joined by “and” are separate entries in the source; they are usually repeats but may differ in a detail not shown here. Equal values may be shown once. Results filed as inconclusive are left out. Active and inactive are the calls of the source. The call rests on the fitted dose curve; in most records, active means well fitted curve in the direction sought with a large enough effect; inconclusive means small, poorly fitted or top-dose-only effect, or another doubt; inactive means no such curve, though single readings can be large; an effect the other way counts as inactive or inconclusive. Peptide text beside a SMILES is read from it.

Assays:
[1] = target: Cytochrome P450 3A7 (Homo sapiens) (UniProt P24462); assay: Cytochrome P450 family 3 subfamily A member 7 (CYP3A7) small molecule antagonists: luciferase biochemical qHTS assay (AID 1963596); further: nearly all actives have a fitted effect of over 40% in size; further: potency means the concentration at half of the fitted maximal effect
Chain of Cytochrome P450 3A7 (Homo sapiens) (P24462 whole entry, looked up): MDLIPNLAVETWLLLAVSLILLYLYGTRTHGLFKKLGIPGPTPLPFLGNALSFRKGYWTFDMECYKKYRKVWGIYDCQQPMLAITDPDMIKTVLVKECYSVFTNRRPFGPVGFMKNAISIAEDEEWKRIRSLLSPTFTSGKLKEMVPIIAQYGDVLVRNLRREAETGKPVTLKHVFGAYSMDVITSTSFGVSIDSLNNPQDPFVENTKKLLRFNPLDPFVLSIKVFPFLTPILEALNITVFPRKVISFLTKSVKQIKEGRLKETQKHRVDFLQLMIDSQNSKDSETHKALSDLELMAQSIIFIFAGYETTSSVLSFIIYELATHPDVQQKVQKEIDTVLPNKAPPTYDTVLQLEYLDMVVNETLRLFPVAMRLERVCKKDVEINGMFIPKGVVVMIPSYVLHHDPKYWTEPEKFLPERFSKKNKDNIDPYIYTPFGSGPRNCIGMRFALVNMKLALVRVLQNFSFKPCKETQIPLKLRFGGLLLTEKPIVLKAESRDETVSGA
How it was run: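 Enzyme-substrate mix + cpd (DMSO), 10 min RT; + NADPH regen system, 1 h RT; + luciferin detection reagent, 20 min RT; luminescence read. Proluciferin substrate, P450-Glo format, 1536-well qHTS.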

[2] = Viability qHTS for spleen associated tyrosine kinase inhibitor (SYKi) naive MV4-11 cells (AID 1963823); further: nearly all actives have a fitted effect of over 40% in size; further: potency means the concentration at half of the fitted maximal effect
How it was run: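 Read-out: CellTiter-Glo luminescence. Exposure: 72 hr, 37 C, 5% CO2, 95% humidity. Cells: MV4-11 without SYK inhibitor history, 500/well, qHTS format.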

[3] = Quantitative highthroughput screen to assess conditional lethalithy of NOMO1 cells grown in RPMI1640 with dialyzed fetal bovine serum (RPMI+ds) (AID 1963877); further: nearly all actives have a fitted effect of over 30% in size; further: potency means the concentration at half of the fitted maximal effect;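 on Viability: series mostly up to about 46 µM; 100% = DMSO control wells and 0% = empty wells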
How it was run: (§1)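 Each medium arm—HPLM with 10% dialyzed FBS, or RPMI1640 with 5 mM glucose and 10% untreated or dialyzed FBS—was screened against an 11-point, 3-fold compound titration for 48 h at 37 °C, with CellTiter-Glo luminescence as endpoint.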

[4] = Quantitative highthroughput screen to assess conditional lethalithy of NOMO1 cells grown in Human Plasma-Like Medium with dialyzed fetal bovine serum (HPLM+ds) (AID 1963878); further: nearly all actives have a fitted effect of over 35% in size; further: potency means the concentration at half of the fitted maximal effect;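 on Viability: 100% = DMSO wells and 0% = empty wells on each plate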
How it was run: as §1

[5] = Quantitative highthroughput screen to assess conditional lethalithy of P12 Ichikawa cells grown in Human Plasma-Like Medium with dialyzed fetal bovine serum (HPLM+ds) (AID 1963879); conditions: Potency: viability; further: nearly all actives have a fitted effect of over 35% in size; further: potency means the concentration at half of the fitted maximal effect; on Viability: series mostly up to about 46 µM
How it was run: as §1

[6] = Quantitative highthroughput screen to assess conditional lethalithy of P12 Ichikawa cells grown in RPMI1640 with dialyzed fetal bovine serum (RPMI+ds) (AID 1963880); conditions: Potency: P12-Ichikawa viability; further: nearly all actives have a fitted effect of over 35% in size; further: potency means the concentration at half of the fitted maximal effect;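 on Viability: 100% = DMSO wells and 0% = empty wells on each plate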
How it was run: as §1

[7] = Quantitative highthroughput screen to assess conditional lethalithy of P12 Ichikawa cells grown in RPMI1640 with untreated serum (RPMI+s) (AID 1963881); conditions: Potency: viability; further: nearly all actives have a fitted effect of over 35% in size; further: potency means the concentration at half of the fitted maximal effect;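 on Viability: series mostly up to about 46 µM; 100% = DMSO wells and 0% = empty wells without cells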
How it was run: as §1

[8] = Quantitative highthroughput screen to assess conditional lethalithy of SEM cells grown in Human Plasma-Like Medium with dialyzed fetal bovine serum (HPLM+ds) (AID 1963882); further: nearly all actives have a fitted effect of over 35% in size; further: potency means the concentration at half of the fitted maximal effect; on Viability: series mostly up to about 46 µM
How it was run: as §1

[9] = Quantitative highthroughput screen to assess conditional lethalithy of SEM cells grown in RPMI1640 with unreated serum (RPMI+s) (AID 1963883); further: nearly all actives have a fitted effect of over 35% in size; further: potency means the concentration at half of the fitted maximal effect;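 on Viability: 100% = DMSO wells and 0% = empty wells without cells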
How it was run: as §1

[10] = Quantitative highthroughput screen to assess conditional lethalithy of SEM cells grown in RPMI1640 with dialyzed fetal bovine serum (RPMI+ds) (AID 1963884); further: nearly all actives have a fitted effect of over 35% in size; further: potency means the concentration at half of the fitted maximal effect;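 on Viability: series mostly up to about 46 µM; 100% = DMSO control wells and 0% = empty wells without cells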
How it was run: as §1

[11] = Cellular viability qHTS for adrenocortical cancer (ACC) cell line SW-13 (AID 1963989); conditions: SW-13 ACC cells viability, CellTiter-Glo, 48 h; activity (max response): stronger effect = lower value; further: nearly all actives have a fitted effect of over 65% in size; further: potency means the concentration at half of the fitted maximal effect;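 on activity (max response): cells grown in serum-free medium with ITS supplement; on the % scale 0 is the no-effect control and ±100 the full control effect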
How it was run: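 Here, serum-free SW-13 cultures were dosed up to 46 uM. Following 48 h, ATP-dependent luminescence (CellTiter-Glo) reported viable cells, and logistic modeling produced IC50 values.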

[12] = Cellular viability qHTS for adrenocortical cancer (ACC) cell line NCI-H295R (AID 1963990); further: nearly all actives have a fitted effect of over 60% in size; further: potency means the concentration at half of the fitted maximal effect
How it was run: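 Viability of NCI-H295R after 48 h of treatment (final up to 46 uM) measured through cellular ATP luminescence.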

[13] = Quantitative highthroughput screen to assess conditional lethalithy of NOMO1 cells grown in RPMI1640 with untreated serum (RPMI+s) (AID 1963876); further: nearly all actives have a fitted effect of over 35% in size; further: potency means the concentration at half of the fitted maximal effect;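 on Viability: 100% = DMSO wells and 0% = empty wells without cells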
How it was run: as §1

[14] = Viability qHTS for spleen associated tyrosine kinase inhibitor (SYKi) drug resistant MV4-11 cells (AID 1963824); further: nearly all actives have a fitted effect of over 35% in size
How it was run: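 SYK-inhibitor-resistant MV4-11 AML cells were seeded at 500 per well onto compound and cultured 72 hours (37 °C, 5% CO2). CellTiter-Glo was then added, and after 10 min at room temperature, luminescence gave viability.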

COc1cc(Nc2c(C#N)cnc3cc(OCCCN4CCN(C)CC4)c(OC)cc23)c(Cl)cc1Cl
active: Potency [1] 15.5 µM | Potency [2] 944 nM and 1.3 µM and 1.18 µM | Potency [3] 8.33 µM | Potency [4] 3.72 µM | Potency [5] 3.72 µM | Potency [6] 5.26 µM | Potency [7] 4.69 µM | Potency [8] 1.66 µM | Potency [9] 1.87 µM | Potency [10] 2.35 µM | Potency [11] 4.61 µM and 2 µM | Potency [12] 4.61 µM and 3.55 µM

OCc1ccccn1
inactive: Potency [1] | Potency [2] | activity (max response) [11] -4.99%

Cc1cnc(NC(=O)C2=C(O)c3ccccc3S(=O)(=O)N2C)s1
inactive: Potency [1] | Potency [2] | Potency [13] | Potency [3] | Potency [4] | Potency [5] | Potency [6] | Potency [7] | Potency [8] | Potency [9] | Potency [10] | activity (max response) [11] 12.3% [middle of 4 runs] | Potency [12]

CC(C)Nc1cc(C(F)(F)F)cc2nc(NC(=O)c3cccnc3)nn12
active: Potency [2] 184 nM | Potency [13] 1.05 µM | Potency [3] 0.743 µM | Potency [7] 2.35 µM | Potency [8] 1.32 µM | Potency [9] 1.18 µM | Potency [10] 1.18 µM
inactive: Potency [1] | activity (max response) [11] -12.5%

Cc1nc2n(c(=O)c1CCN1CCC(c3noc4cc(F)ccc34)CC1)CCCC2
inactive: Potency [1] | Potency [2] | Potency [13] | Potency [6] | Potency [7] | Potency [8] | Potency [9] | Potency [10] | activity (max response) [11] -10.2% | Potency [12]

C=CCOc1ccccc1OCC(O)CNC(C)C (stereo not given)
inactive: Potency [1] | Potency [2] | Potency [14] | Potency [12]

Cc1[nH]c(=O)c(C#N)cc1-c1ccncc1
inactive: Potency [1] | Potency [2] | Potency [4] | Potency [8] | Potency [9] | Potency [10] | Potency [12]

COc1ccccc1OCC(O)CN1CCN(CC(=O)Nc2c(C)cccc2C)CC1 (stereo not given)
inactive: Potency [1] | Potency [2] | Potency [13] | Potency [3] | Potency [4] | Potency [5] | Potency [6] | Potency [9] | Potency [10] | activity (max response) [11] 1.47% and 6.99%

CC1(C)OC(=O)NC1=O
inactive: Potency [1] | Potency [2] | Potency [14] | Potency [12]

CN(c1nccc(=O)[nH]1)C1CCN(c2nc3ccccc3n2Cc2ccc(F)cc2)CC1
inactive: Potency [1] | Potency [2] | Potency [13] | Potency [3] | Potency [4] | Potency [5] | Potency [6] | Potency [7] | Potency [9] | Potency [10] | activity (max response) [11] 5.56% | Potency [12]

COc1nccnc1NS(=O)(=O)c1ccc(N)cc1
inactive: Potency [1] | Potency [2] | Potency [14] | Potency [12]

CCN(C)C(=O)Oc1cccc([C@H](C)N(C)C)c1
inactive: Potency [1] | Potency [2] | Potency [13] | Potency [3] | Potency [4] | Potency [5] | Potency [6] | Potency [7] | Potency [9] | Potency [10] | activity (max response) [11] 11.5% | Potency [12]

COc1cc(NS(=O)(=O)c2ccc(N)cc2)ncn1
inactive: Potency [1] | Potency [2] | Potency [14] | Potency [12]

Cc1cc(C(C)(C)C)c(O)c(C(C)(C)C)c1
inactive: Potency [1] | Potency [2] | Potency [14]
active: Potency [12] 25.9 µM

COC(=O)[C@H](Cc1ccccc1)NC(=O)[C@@H](N)CC(=O)O (H-Asp-Phe-OMe)
inactive: Potency [1] | Potency [2] | Potency [13] | Potency [3] | Potency [4] | Potency [5] | Potency [6] | Potency [7] | Potency [8] | Potency [9] | Potency [10] | activity (max response) [11] 0.253% and -5.37% | Potency [12]

OC[C@H]1O[C@@H](O[C@@H]2[C@@H](CO)O[C@](O)(CO)[C@H]2O)[C@H](O)[C@@H](O)[C@H]1O
inactive: Potency [1] | Potency [2] | activity (max response) [11] 1.01% and 4.87% | Potency [12]

COc1cc(C)nc(-n2nc(C)cc2OC)n1
inactive: Potency [1] | Potency [2] | activity (max response) [11] 11%

Cc1[nH]c(C)c(Cl)c(=O)c1Cl
inactive: Potency [1] | Potency [2] | activity (max response) [11] 4.22% | Potency [12]

CNc1c2c(nn1C)CCCC2
inactive: Potency [1] | Potency [2] | activity (max response) [11] -0.416% | Potency [12]

CC(=O)N[C@@H](Cc1ccc(O)cc1)C(=O)O
inactive: Potency [1] | Potency [2] | activity (max response) [11] -8.88% | Potency [12]

CCCCCCCCCCCC(=O)[O][Sn]([CH2]CCC)([CH2]CCC)[O]C(=O)CCCCCCCCCCC
inactive: Potency [2] | activity (max response) [11] 2.55%
active: Potency [1] 19.5 µM

CN(C)CCN(Cc1ccccc1)c1ccccn1
inactive: Potency [2] | activity (max response) [11] -3.06%
active: Potency [1] 6.92 µM

COc1cc(OC)nc(O[C@H](C(=O)O)C(OC)(c2ccccc2)c2ccccc2)n1
inactive: Potency [1] | Potency [2] | activity (max response) [11] 12.1% | Potency [12]

CC(C)(C)NC[C@H](O)COc1cccc2c1CCCC2=O
active: Potency [2] 11900 nM
inactive: Potency [1] | activity (max response) [11] -13.3%

CCCCCCCCCCC(CO)CCCCCCCC (stereo not given)
inactive: Potency [1] | Potency [2] | activity (max response) [11] 0.379% | Potency [12]

CCCCCC[C@@H](CCC)C(=O)O
inactive: Potency [1] | Potency [2] | activity (max response) [11] 6.05% | Potency [12]

CCN1CCN(Cc2ccc(NC(=O)Nc3ccc(Oc4cc(NC)ncn4)cc3)cc2C(F)(F)F)CC1
inactive: Potency [1] | Potency [2]
active: Potency [11] 3.98 µM | Potency [12] 10 µM
